Assay results from PubChem BioAssay (NCATS).
Inconclusive results are not listed. A call without a number means that no potency is given here. Calls of active or inactive are those of the source. Unless noted, calls follow the shape of the dose curve; as a rule, active = well fitted curve in the direction sought with a large enough effect; inconclusive = small, poorly fitted or top-dose-only effect, or another doubt; inactive = no such curve, though single readings can be large; an effect the other way counts as inactive or inconclusive.

Key:
[1] = NCATS anti-infectives library activity on HEK293 viability as a counter-qHTS vs the C. elegans viability qHTS (AID 1745854);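 also: HEK293 cells exposed to compounds for 24 hr before the viability read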
Source text: (§1) Assay Development and Screening Technology Laboratory (ADST)
(§2) National Center for Advancing Translational Sciences (NCATS), Rockville, MD
(§3) National Institute of Health (NIH), Bethesda, Maryland
Caenorhabditis elegans has helped elucidate the evolutionarily conserved genetics underlying pathways and cellular processes implicated in human disease and may be ideally positioned to reveal novel pharmacological properties of exiting drugs. The organism's short life cycle and microscopic size is applicable to the technical requirements of high-throughput screening. Here a quantitative high-throughput screening (qHTS)-based forward chemical biology platform has been developed using C. elegans. 384-well microtiter plate laser scanning cytometry was used in the rapid detection and quantification of the fluorescent protein-encoded phenotype to score worm viability. […]
1. […] P. (2006) Quantitative high-throughput screening: A titration-based approach that efficiently identifies biological activities in large chemical libraries, P Natl Acad Sci USA 103, 11473-11478.
2. […] P., and Inglese, J. (2006) Fluorescent protein-based cellular assays analyzed by laser-scanning microplate cytometry in 1536-well plate format, Method Enzymol 414, 566-589. […]
SEQUENCE No. (e.g., 1, 2, 3, etc.); […] (e.g., C. elegans, Compounds, Incubation, Read, etc.); VALUE and DESCRIPTION. […]

[2] = NCATS anti-infectives library activity on the primary C. elegans qHTS viability assay (AID 1745855; calls by dose curve; also: potency is read from the fitted curve at half-maximal effect); conditions: C. elegans worm area imaging, day 7
How it was run: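 GFP read-out by 488 nm laser cytometry at day 0, 3 and 7, gated on object perimeter, area and peak intensity, scored viability of PE254-GFP-FLuc worms exposed to compound in S medium with bacterial capsules at 21 °C.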

[3] = target: Nuclear receptor subfamily 1 group I member 3 (Homo sapiens) (UniProt Q14994); experiment: Primary qHTS for antagonist of constitutive androstane receptor (CAR) against the NCATS DSHEA and TCM libraries (AID 1794836);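 also: HepG2 cells stably expressing hCAR with CYP2B6 luciferase reporter stimulated by CITCO; series mostly up to about 40 µM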
Nuclear receptor subfamily 1 group I member 3 (Homo sapiens), sequence (Q14994 whole entry, looked up): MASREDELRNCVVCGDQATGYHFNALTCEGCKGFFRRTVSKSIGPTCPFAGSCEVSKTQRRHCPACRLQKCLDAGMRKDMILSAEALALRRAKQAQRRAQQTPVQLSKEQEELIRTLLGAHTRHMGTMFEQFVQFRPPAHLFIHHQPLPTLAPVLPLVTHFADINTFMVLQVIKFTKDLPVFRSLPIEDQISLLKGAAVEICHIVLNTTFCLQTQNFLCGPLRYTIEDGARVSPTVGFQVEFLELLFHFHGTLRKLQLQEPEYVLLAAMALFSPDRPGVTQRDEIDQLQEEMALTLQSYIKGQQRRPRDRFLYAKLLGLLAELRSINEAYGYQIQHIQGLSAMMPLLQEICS
Source text: as §1, §2, §3
Dietary Supplements and Natural Products have minor oversight of their safety and efficacy. We assembled a collection of Dietary Supplements and Natural Products (DSNP) as well as Traditional Chinese Medicinal (TCM) Plant extracts, which were screened against an in vitro panel of assays, including a liver cytochrome p450 enzyme panel, CAR/PXR signaling pathways, and P-gp transporter assays, to assess their activity. This pipeline facilitated the interrogation of Natural Product-Drug Interaction (NaPDI) through prominent metabolizing pathways. In addition, we compared the activity profiles of the DSNP/TCM substances with those of an approved drug collection. […] Overall, we highlight four significant bioactivity profiles (measured by p-values) as examples of this prediction. […]
8; Detector 1; Fluorescence intensity; ViewLux plate reader (excitation 405 nm, emission 540 nm). […]
11; Detector 2; Luminescence intensity; ViewLux. […]
8. Fluorescence intensity (Ex/Em = 405 nm/540 nm) is obtained using the ViewLux plate reader to determine cell viability. […]
10. Luminescence intensity is read using the ViewLux detector.

[4] = Viability counterscreen for antagonist of constitutive androstane receptor (CAR) against the NCATS DSHEA and TCM libraries (AID 1794837);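 also: compound exposure lasted 24 h before viability reading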
How it was run: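 Cells: HepG2 line carrying CYP2B6 reporter and hCAR, seeded and attached 5 h. Then pin-transferred test substances plus agonist CITCO at 48 uM final; 24 h incubation; fluorogenic viability reagent, 1 h.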

[5] = Viability counterscreen for agonist of constitutive androstane receptor (CAR) against the NCATS DSHEA and TCM libraries (AID 1794838);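 also: HepG2 cells with CYP2B6 reporter and hCAR plus 0.75 µM PK11195 antagonist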
How it was run: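 Cell health was measured as CellTiter-Fluor signal in HepG2-CYP2B6-hCAR cells treated for 24 h with substances alongside the hCAR antagonist PK11195 (0.75 uM final).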

[6] = target: Nuclear receptor subfamily 1 group I member 3 (Homo sapiens) (UniProt Q14994); experiment: Primary qHTS for agonist of constitutive androstane receptor (CAR) against the NCATS DSHEA and TCM libraries (AID 1794839); conditions: CAR agonist reporter cells, qHTS luminescence; also: potency is read from the fitted curve at half-maximal effect
How it was run: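 qHTS, agonist mode: HepG2-CYP2B6-hCAR, 2,500 cells/well, 5 h attach; cpds + PK11195 0.75 µM final; 24 h, 37 °C, 5% CO2. Readouts: CellTiter-Fluor (405/540 nm), then ONE-Glo luminescence.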

[7] = HepG2 viability counterscreen (readout 2: ATP content) against the NCATS DSHEA and TCM libraries (AID 1794840)
How it was run: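 Same wells read twice: first fluorescence from cleaved GF-AFC substrate (25 uM final, 30 min, 37C) for live-cell protease, then CellTiter-Glo luminescence after 30 min at room temperature for ATP. HepG2 cells were exposed ~24 h to substances.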

SMILES: NCC(CC(=O)O)c1ccc(Cl)cc1 (centres undefined)
- outcome [1]: inactive

SMILES: Cc1sc2c(c1C)C(c1ccc(Cl)cc1)=N[C@@H](CC(=O)OC(C)(C)C)c1nnc(C)n1-2
- outcome [1]: inactive
- Potency [2]: 4.09 µM (active)

SMILES: O=c1c(O)c(-c2ccc(O)c(O)c2)oc2cc(O)cc(O)c12
- outcome [3]: inactive

SMILES: CC(C)=CCOc1c2occc2cc2ccc(=O)oc12
- outcome [3]: inactive
- outcome [4]: inactive
- outcome [5]: inactive
- Potency [6]: 14.1 µM (active)
- outcome [7]: inactive
